FLuc inh – Firefly luciferase inhibition profiling of diverse chemical library using quantitative high-throughput screening. purified P. pyralis luciferase, luminescence, biochemical. Potency, µM (highest dose often 115 µM), hits mostly inhibitors. hit rate 2.5% among 76,000. AID 1347043, 2019; also: nearly all actives have a fitted effect of over 65% in size
Target sequence (P08659 whole entry, looked up): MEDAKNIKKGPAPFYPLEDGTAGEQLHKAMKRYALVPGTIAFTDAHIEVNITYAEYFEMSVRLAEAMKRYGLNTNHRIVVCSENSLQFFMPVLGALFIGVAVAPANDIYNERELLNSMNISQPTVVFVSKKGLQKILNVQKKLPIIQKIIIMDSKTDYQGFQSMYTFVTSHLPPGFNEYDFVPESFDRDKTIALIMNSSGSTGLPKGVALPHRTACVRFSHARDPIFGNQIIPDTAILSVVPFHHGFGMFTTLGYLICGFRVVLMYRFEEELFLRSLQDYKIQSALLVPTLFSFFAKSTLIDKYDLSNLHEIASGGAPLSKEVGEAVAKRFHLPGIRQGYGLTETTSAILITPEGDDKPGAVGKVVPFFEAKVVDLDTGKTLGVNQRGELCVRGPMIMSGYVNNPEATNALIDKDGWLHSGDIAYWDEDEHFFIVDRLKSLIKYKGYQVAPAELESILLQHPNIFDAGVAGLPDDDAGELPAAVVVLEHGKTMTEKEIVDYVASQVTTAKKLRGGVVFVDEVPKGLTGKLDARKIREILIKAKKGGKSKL
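FLuc 10nM, D-luciferin 10uM, ATP 10uM, Mg acetate 10mM, Tris acetate pH 7.5, Tween/BSA; cpd qHTS; enzyme added last; CCD luminescence.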
HEK cytotox – Cytotoxic Profiling in HEK 293 Cell Line of Diverse Libraries Using Quantitative High-Throughput Screening | HEK 293 viability, ATP luminescence (CellTiter-Glo), 48-72 h | Potency, µM (highest dose often 115 µM), most hits filed as inhibitors | hit rate 6.6% among 94,000 | AID 1345083, 2018; also: nearly all actives have a fitted effect of over 60% in size
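250 HEK 293 cells/well; compound by pintool; incubated 48 or 72 hr at 37 degree Celsius; CellTiter-Glo added, 10 min RT, luminescence imaged.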
hNpr1 antagonist – Natriuretic polypeptide receptor (hNpr1) antagonism - Primary qHTS | Atrial natriuretic peptide receptor 1 (Homo sapiens), P16066 | Potency, µM (highest dose often 46.3 µM), usual class: inhibitors | hit rate 1.6% among 76,000 | HEK293 hNpr1 GloSensor cGMP, ANP-stimulated luminescence; calls by dose curve; also: nearly all actives have a fitted effect of over 60% in size
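Compound pre-incubated 30 min at room temperature on GloSensor-loaded HEK293 cells stably carrying hNpr1 and the pGS-40F cGMP biosensor. Stimulation uses hNppA at 0.1 nM final; luminescence is taken at baseline and 20 min post-agonist.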
GPT2 inhibitor – Primary qHTS assay for inhibitors of Glutamate pyruvate transaminase 2 (GPT2); AID 1671188, 2021; Potency, µM (highest dose often 57.7 µM), actives largely listed as inhibitors; Alanine aminotransferase 2 (Homo sapiens), Q8TD30; Recombinant GPT2, coupled pyruvate oxidase/HRP Amplex Red fluorescence; hit rate 0.25% among 100,000; also: nearly all actives have a fitted effect of over 60% in size
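Fluorescence of coupled pyruvate oxidase/HRP/Amplex Red system (50uM Amplex, 30 min, dark) reports pyruvate formed by GPT2. Enzyme reaction: 10ng/uL GPT2, 2mM L-alanine, 250uM a-KG, 30 min room temperature, pH 7.5; 50uM AOA control.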
3T3 cytotox – Cytotoxic Profiling in NIH 3T3 Cell Line of Diverse Libraries Using Quantitative High-Throughput Screening; NIH 3T3 viability, CellTiter-Glo ATP luminescence, 48-72 h; Potency, µM (top dose mostly 96.7 µM), hits mostly inhibitors; hit rate 4.3% among 94,000; also: nearly all actives have a fitted effect of over 55% in size
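Mouse fibroblast NIH 3T3 cells, 400 per well, received compound via pintool and were incubated for 48 or 72 hr prior to CellTiter-Glo ATP luminescence measurement.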
Each line names hits and unclear results; the compound was inactive in the other large screens; ! = not active in a repeat. Compounds with a hit are over-represented: about 10% of the library has one in this group of screens. Unless noted, calls follow the shape of the dose curve; as a rule, active = well fitted curve in the direction sought with a large enough effect; inconclusive = small, poorly fitted or top-dose-only effect, or another doubt; inactive = no such curve, though single readings can be large; an effect the other way counts as inactive or inconclusive.

Cc1ccsc1CN1CCCCCNC(=O)CC1c1ccccc1 (stereo not drawn)	HEK cytotox inconclusive, 3T3 cytotox inconclusive
CN1CCC(N2CC[C@H](c3nc4ccccc4[nH]3)C2)CC1	FLuc inh 71µM
COc1ccccc1Cn1c(=O)c(C(=O)N2CCC(Cc3ccccc3)CC2)nc2cccnc21	HEK cytotox inconclusive, 3T3 cytotox inconclusive (no result: FLuc inh, hNpr1 antagonist)
Cc1ccc(C(=O)N2CCC3(CC2)CN(C(C)C)C3c2ccccc2)s1 (stereo not drawn)	HEK cytotox inconclusive, 3T3 cytotox inconclusive (no result: FLuc inh, hNpr1 antagonist)
CCN1c2cc(C(=O)NCc3ccccc3OC)ccc2C(=O)N2CCCCC21 (stereo not drawn)	HEK cytotox inconclusive
COCc1ccc2c(c1)c(OC(C)(C)C(=O)NCc1cnccn1)nn2Cc1ccccc1	HEK cytotox inconclusive, 3T3 cytotox 40µM
CC1=C[C@@H](CNC(=O)c2ccnc(Cl)c2)[C@H](C(C)C)C[C@H]1Cc1nc2ccc(C)cc2[nH]1	HEK cytotox inconclusive, hNpr1 antagonist inconclusive, 3T3 cytotox 17.8µM
O=C(NCc1cc(F)ccc1F)C1CCN(C(=O)c2ncn3c2COC(c2ccc(F)cc2)C3)CC1 (stereo not drawn)	FLuc inh 45µM
COCCC(=O)N1CCC(Oc2nccnc2N2CCc3ccccc32)C1 (stereo not drawn)	FLuc inh inconclusive, HEK cytotox inconclusive
Cn1ncc2c(C(=O)Nc3ccccc3Cl)cc(-c3cccc(F)c3)nc21	HEK cytotox inconclusive (no result: FLuc inh, hNpr1 antagonist, GPT2 inhibitor)
Cc1noc2c(NC(C)C)cc(-c3cccc(C(F)(F)F)c3)nc12	HEK cytotox 100µM, 3T3 cytotox inconclusive
CN1C[C@@H](NC(=O)c2ccc(C#N)cc2)C[C@H]1c1nc(-c2cncnc2)no1	FLuc inh 44.7µM, HEK cytotox inconclusive
O=C(Cc1cccc(Cl)c1)N1CCCC(C(=O)N2CCC(N3CCOC3=O)CC2)C1 (stereo not drawn)	none (no result: FLuc inh, hNpr1 antagonist)
Cc1cc(C)cc(-c2ccc(CN3CCCC(c4nc5ccc(F)cc5c(=O)[nH]4)C3)cc2)c1 (stereo not drawn)	HEK cytotox 40µM!, 3T3 cytotox 18µM
CN1CCC(Cn2ccc3c(N4CCOCC4)nc(-c4cccc5[nH]ccc45)cc32)CC1	HEK cytotox 63.1µM, 3T3 cytotox 35.5µM
CN(Cc1ccc(F)cc1)C(=O)c1cn(Cc2ccccc2C(F)(F)F)nn1	HEK cytotox 7.9µM, GPT2 inhibitor inconclusive, 3T3 cytotox inconclusive
Cc1ccc(C(=O)N2Cc3c(C(=O)NC4CC4)nn(C)c3C2)cc1F	none (no result: FLuc inh, hNpr1 antagonist)
COC(=O)C1=C(C)N=C2SC=C(CC(=O)NCc3ccc(F)cc3)N2C1c1cccc(OC)c1 (stereo not drawn)	HEK cytotox 39.8µM, 3T3 cytotox inconclusive
CC1(c2ccccc2)N(Cc2ccccc2)C(=O)OC12CCN(Cc1ccc(C#N)cc1)CC2 (stereo not drawn)	HEK cytotox inconclusive
Cc1noc(C)c1-c1cc2cc(C(C)C)oc2c(N2CCN(C)CC2)n1	HEK cytotox inconclusive, 3T3 cytotox inconclusive
O=C(Nc1cnc(-c2ccccc2)nc1)c1ccco1	FLuc inh 11µM
CC(C)CCN1CC[C@H](c2nc3ccccc3[nH]2)C1	FLuc inh 35µM, HEK cytotox inconclusive
Cc1ccc(C)c(S(=O)(=O)N2c3ccccc3CC2c2nc(C(C)C)no2)c1 (stereo not drawn)	HEK cytotox 14µM, 3T3 cytotox inconclusive (no result: FLuc inh, hNpr1 antagonist)
COc1ccc(CN2CCNc3cnc(Oc4ccccc4)cc3C2)cc1O	HEK cytotox 63µM, 3T3 cytotox inconclusive
Cc1[nH]cnc1CN1CCNc2cc(-c3ccccc3)ncc2C1	FLuc inh inconclusive, HEK cytotox inconclusive, 3T3 cytotox inconclusive
COCC1CN(C2CCC2)CC12CCN(C(=O)c1ccccc1C)CC2 (stereo not drawn)	HEK cytotox inconclusive, 3T3 cytotox inconclusive
COCC(=O)NC1CCC12CCN(S(=O)(=O)c1ccccc1)CC2 (stereo not drawn)	none (no result: FLuc inh, hNpr1 antagonist)
COc1cccc(C(O)c2nc(C(=O)Nc3ccc(OC)c(OC)c3)c(C)o2)c1 (stereo not drawn)	FLuc inh 25µM, HEK cytotox inconclusive
O=C(c1ccc2nc(-c3ccc(F)cc3)cn2c1)N1C[C@@H]2CCCN[C@@H]2C1	FLuc inh inconclusive, 3T3 cytotox inconclusive
COc1ccc(-c2noc(N(C)Cc3ccccc3)n2)cc1OC	FLuc inh inconclusive, HEK cytotox inconclusive, GPT2 inhibitor inconclusive, 3T3 cytotox inconclusive
Cc1nn(-c2ccccc2)c2c1C(C(C)C)N(C1CCN(C(=O)c3cccc(Cl)c3)CC1)C2=O (stereo not drawn)	HEK cytotox 18µM, 3T3 cytotox inconclusive (no result: FLuc inh, hNpr1 antagonist, GPT2 inhibitor)
COc1cccc(C(O)c2nc(C(=O)NCc3ccco3)c(C)o2)c1 (stereo not drawn)	3T3 cytotox inconclusive
Cc1nn(-c2ccccc2)c2c1C(C1CC1)N(C1CN(C(=O)NC(C)(C)c3ccccc3)C1)C2=O (stereo not drawn)	HEK cytotox inconclusive, 3T3 cytotox 14.1µM (no result: FLuc inh, hNpr1 antagonist, GPT2 inhibitor)
COc1cccc(-c2ccc(CN3CCCC(NC(=O)C4CC4)C3)cc2)c1 (stereo not drawn)	HEK cytotox 35µM, 3T3 cytotox inconclusive (no result: FLuc inh, hNpr1 antagonist, GPT2 inhibitor)
COc1ccc(OCc2nnc(C(=O)N3CCC[C@@H]3c3nc4ccccc4[nH]3)n2-c2ccccc2)cc1	3T3 cytotox 11µM
O=C(Cc1c[nH]c2ncc(-c3ccccc3)cc12)Nc1ccc(C(F)(F)F)cc1	HEK cytotox 63µM, 3T3 cytotox inconclusive
Cc1ccccc1N1CCN(C(=O)c2cc3cn(C4CC4)cc3s2)CC1	HEK cytotox 79.4µM, GPT2 inhibitor inconclusive, 3T3 cytotox inconclusive
COC1CN(c2cccc(F)c2)C12CCN(C(=O)NCCc1ccccc1)CC2 (stereo not drawn)	HEK cytotox 50.1µM, 3T3 cytotox inconclusive
COc1ccc(CNC(=O)c2cc(-c3cccc(C(F)(F)F)c3)c3nncn3n2)cc1	HEK cytotox inconclusive (no result: FLuc inh, hNpr1 antagonist)
CCCCc1ncc(CN2CCN(Cc3ccccc3)CC(O)C2)[nH]1 (stereo not drawn)	HEK cytotox inconclusive
CCn1ccnc1CN1CCCC(CCc2ccc(OC)cc2)C1 (stereo not drawn)	HEK cytotox inconclusive, 3T3 cytotox inconclusive
CC1=C(C(=O)OC(C)C)C(c2ccc(C)cc2)N2C(CC(=O)N3CCCCC3)=CSC2=N1 (stereo not drawn)	HEK cytotox inconclusive, 3T3 cytotox inconclusive
COC1CN(c2cccc(F)c2)C12CCN(CC1CCCCC1)CC2 (stereo not drawn)	HEK cytotox inconclusive, 3T3 cytotox inconclusive
